Compound activity deposited in PubChem by National Center for Advancing Translational Sciences (NCATS).
Compounds with a hit are over-represented: about 8.3% of the library has one in this group of screens.
BCR signal inh: chronic active BCR signaling inhibition | ABC-DLBCL IkBa-CBG/CBR reporter, luminescence ratio, 4 h | Potency, µM (series often up to 46.1 µM), for the others: top-dose activity change, negative = inhibition, actives largely listed as inhibitors | 340,000 compounds, 0.05% hits; active means well fitted inhibition curve with a large enough effect in the signal ratio, with a control signal flat, not every such curve was filed as active; inconclusive means small, poorly fitted or top-dose-only effect, or effect the other way, or a change in a side signal; the % refers to the signal ratio;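 further: potency means the concentration at half of the fitted maximal effect; plate controls were basal doxycycline-induced cells for no effect and cells given 10 µM MG132 for full effect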
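Cell line TMD8 (human ABC DLBCL), stably expressing tet-inducible CBG68-IkBa fusion and CBR; IMDM/0.5% FBS; cpd up to 46 uM; dox induction, 4 h, 37C/5% CO2; dual luminescence; green/red ratio; MG132 control.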
MCF10A rerep: inducers of DNA re-replication in MCF 10A breast cells | AID 624296 | Potency, µM (top dose mostly 46.1 µM), for inactives: at the highest dose activity, positive = re-replication, most hits filed as activators | 350,000 compounds, 2.9% hits | MCF 10A DNA re-replication, Hoechst nuclear intensity, 48 h; further: potency means the concentration at half of the fitted maximal effect; % of control where 0% means no effect; nearly all actives have a fitted effect of over 50% in size
RORgamma inh: blocks mouse ROR gamma transcriptional activity; P51450; Drosophila S2 Gal4-RORgamma UAS-luciferase reporter, 20 h; Potency, µM (series often up to 53.6 µM), without a hit: at the top dose activity change, negative = inhibition, actives largely listed as inhibitors; 310,000 compounds, 5.4% hits; further: potency means the concentration at half of the fitted maximal effect; on the % scale 0 is the no-effect control and ±100 the full control effect; nearly all actives have a fitted effect of over 60% in size
Target sequence (P51450 whole entry, looked up, the tested form may be a part): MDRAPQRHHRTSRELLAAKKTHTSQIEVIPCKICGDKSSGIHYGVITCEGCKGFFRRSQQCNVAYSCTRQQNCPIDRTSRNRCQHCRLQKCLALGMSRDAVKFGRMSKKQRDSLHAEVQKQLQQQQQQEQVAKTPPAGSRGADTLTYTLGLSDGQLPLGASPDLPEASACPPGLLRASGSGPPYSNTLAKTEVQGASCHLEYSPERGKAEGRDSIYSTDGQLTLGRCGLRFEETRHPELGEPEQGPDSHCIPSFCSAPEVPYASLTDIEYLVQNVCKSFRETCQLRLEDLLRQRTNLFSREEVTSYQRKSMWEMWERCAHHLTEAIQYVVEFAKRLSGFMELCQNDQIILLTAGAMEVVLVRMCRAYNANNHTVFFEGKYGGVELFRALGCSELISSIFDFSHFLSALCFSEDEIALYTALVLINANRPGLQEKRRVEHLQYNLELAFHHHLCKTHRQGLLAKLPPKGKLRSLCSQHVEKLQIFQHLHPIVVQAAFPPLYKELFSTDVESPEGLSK
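Luminescence from a UAS-regulated Photinus luciferase reporter in stably transfected Drosophila Schneider cells is measured; decreased signal marks ROR gamma inhibition. Fusion expression is induced by 700 uM copper sulfate for 20 hr.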
Giardia kill: Giardia lamblia killing | activity change, % at 7.66 µM, hits read low | AID 540267 | Giardia lamblia trophozoite viability | 340,000 compounds, 0.15% hits; in the data active means activity change below about -80%; inconclusive means between about -30% and that limit;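 further: parasites exposed to compound for two days anaerobically before the ATP read; on the % scale 0 is the no-effect control and ±100 the full control effect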
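Trophozoite viability was measured as ATP-dependent luminescence, read 15-30 min after reagent addition. Before that, parasites at 100 cells/well were exposed to compounds for 48 h, anaerobically, at 37 deg C.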
Gal4-VP16 FLuc: counter-screen for ROR gamma inhibitors: Gal4-VP16 reporter | Potency, µM (highest dose often 53.6 µM), for the others: at the highest dose activity, negative = inhibition, actives largely listed as inhibitors | Drosophila S2 Gal4-VP16 UAS-luciferase, luminescence, 20 h | AID 2546 | 310,000 compounds, 3.5% hits;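 further: Gal4-VP16 expression switched on by copper sulfate through the metallothionein promoter; potency means the concentration at half of the fitted maximal effect; on the % scale 0 is the no-effect control and ±100 the full control effect; nearly all actives have a fitted effect of over 50% in size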
SW480 rerep: induces DNA re-replication in SW480 colon adenocarcinoma cells; SW480 DNA re-replication, Hoechst DNA content imaging, 48 h; Potency, µM (doses to about 46.1 µM), for the others: at the top dose re-replication activation, hits mostly activators; 340,000 compounds, 1.8% hits; AID 624297; further: potency means the concentration at half of the fitted maximal effect; % of control where 0% means no effect; nearly all actives have a fitted effect of over 55% in size
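250 cells/well; 23 nL cpd via pin tool; 48 hr, 37 C, 5% CO2; Hoechst 40 min; imager read of total nuclear intensity, ex 405/em 500-530 nm.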
The depositor's hits bear a star; ? = inconclusive; · = not tested or not shown; [ ] = dose if it differs, or a comment. Unless noted, the call rests on the fitted dose curve; in most records, active means well fitted curve in the direction sought with a large enough effect; inconclusive means small, poorly fitted or top-dose-only effect, or another doubt; inactive means no such curve, though single readings can be large; an effect the other way counts as inactive or inconclusive.

SMILES | BCR signal inh | MCF10A rerep | RORgamma inh | Giardia kill | Gal4-VP16 FLuc | SW480 rerep
Cc1[nH]c2ccccc2c1C(C[N+](=O)[O-])c1ccco1 (configuration not stated) | ? | 13% | -1% | 0 | -8% | ?
CN(CC(=O)Nc1ccccc1Cl)C(=O)COC(=O)c1ccc([N+](=O)[O-])s1 | 4% | 22% | · | ? | · | ?
O=S(Cc1cc(Oc2ccccc2)nc(-c2ccccc2)n1)c1ccccc1 (configuration not stated) | 11% | 7% | 32% | -11 | 0% | 1%
CCOc1ccc(CN(C)C(=O)Cc2c[nH]c3ccccc23)cc1 | ? | 9% | 31% | 0 | -13% | -2%
Cc1ccc(S/C=C\C(=O)c2ccccc2)cc1 | ? | 4.1µM* | -13% | 13 | 14µM* | ?
O=C(CCn1c(=O)oc2ccc(Cl)cc21)NCCCN1CCOCC1 | 0% | -2% | -20% | -25 | -1% | 8%
CCN(c1ccccc1)S(=O)(=O)c1ccc(NC(=S)NC(=O)c2cccs2)cc1 | 2% | 21% | 3.2µM* | -8 | 7.1µM* | -5%[9.22 µM]
Cc1cccc(C(c2sc3nc(-c4ccco4)nn3c2O)N2CCOCC2)c1 (configuration not stated) | 0% | · | · | · | · | ·
Cc1nc(NC(=O)c2ccco2)sc1-c1csc(Nc2ccc(Cl)cc2)n1 | 1% | 4% | 24% | -13 | -7% | -1%
O=[N+]([O-])c1ccc(/C=N/Nc2nc(-c3ccccc3)c3cc(Br)ccc3n2)o1 | 18% | 2% | 2% | -91* | 4% | 0%
COc1ccc(CCNC(=O)c2ccc(NC(=O)CC3SC(N4CCCC4)=NC3=O)cc2)cc1 (configuration not stated) | 2% | 6% | · | 1 | · | -1%
COc1ccc2cc(/C=C/C(=O)c3ccco3)c(Cl)nc2c1 | -1% | · | ? | · | ? | ·
O=c1cc(/C=C/c2ccccc2)oc2c1ccc1ccccc12 | 0% | 21µM* | -10% | 9 | ? | -5%
O=S(=O)(c1ccc(Cl)cc1)N1c2ccccc2Oc2nc3ccccc3nc21 | 1% | 15µM* | 40% | -20 | 3% | 18%
Fc1ccc(-[n+]2nc(Nc3ccccc3)sc2-c2ccc(OCc3ccccc3)cc2)cc1 | -9% | 1.3µM* | -38% | 9 | -15% | 0%
O=C(NN1C(=O)c2cc(Br)ccc2NC1c1ccccc1Cl)c1ccncc1 (configuration not stated) | 0% | 6% | ? | 5 | -19% | 21µM*
O=C(O)c1cc(C(F)(F)F)nc2c(C(F)(F)F)cccc12 | 14% | -43% | 1% | -4 | -3% | -11%
CCN(CC)S(=O)(=O)c1ccc(C(=O)/C=C/c2ccc(-c3ccc([N+](=O)[O-])cc3)o2)cc1 | -13% | -3% | -29% | -4 | 6% | -7%
CS(=O)(=O)Nc1cccc(C2=NN(C(=O)CCCC(=O)O)C(c3cccs3)C2)c1 (configuration not stated) | -1% | 0% | -10% | -17 | -7% | -3%
Clc1ccc(Oc2ncnc3oc(-c4ccccc4)cc23)cc1 | -1% | 5.8µM* | 0% | 11 | -9% | 0%
COc1cccc(NC(=S)N2CCC(c3ccc(C)cc3)C2)c1 (configuration not stated) | 3% | ? | ? | 3 | ? | 8%
COC(=O)C1=C(C)Nc2sc(C(N)=O)c(N)c2C1c1ccncc1 (configuration not stated) | -9% | ? | -2% | 4 | 1% | 23µM*
CCOc1ccc(Cl)cc1S(=O)(=O)N1CCC(C(=O)NCc2cccnc2)CC1 | -2% | -5% | 10% | 9 | -6% | -11%
O=C(NCCc1ccc(F)cc1)c1coc(=O)c(Br)c1 | ? | 4.1µM* | -24% | 25 | 6% | 18%
CN(c1ccccc1)S(=O)(=O)c1ccc(NC(=O)c2cccs2)cc1 | -1% | ? | 17% | 9 | -6% | -3%
SMILES | BCR signal inh | MCF10A rerep | RORgamma inh | Giardia kill | Gal4-VP16 FLuc | SW480 rerep
CCOc1ccc(/C=N/NC(=O)c2ccc(Cn3cc([N+](=O)[O-])cn3)o2)cc1 | · | 2% | 4% | 19 | 25% | 1%
COc1ccc(N2C(=O)C3CCCCC3C2=O)cc1NC(=O)c1ccccc1 (configuration not stated) | 22% | -11% | 0% | 17 | 8% | 9%
COC(=O)c1ccc(Cl)c(NS(=O)(=O)c2ccc3c(c2)OCCO3)c1 | -29% | ? | -18% | -6 | 16% | 18µM*
COc1ccc(NC(=O)c2ccc(NC(=O)c3cccs3)cc2)cc1 | ? | 10% | 7.1µM* | -7 | ? | 12%
CCN(CC)c1ccc(NC(=S)NC(=O)c2ccco2)cc1 | 6% | 11% | 4µM* | 19 | 16µM* | -2%
N#Cc1cccc(C(=O)Nc2ccccc2C(=O)NC2CC2)c1 | 1% | -2% | · | ? | · | -22%
CC1=C(C(=O)OC(C)C)C(c2ccsc2)NC(=O)N1C (configuration not stated) | -3% | 1% | 6% | -4 | 0% | -7%
CCc1nnc(NC(=O)CN2C(=O)/C(=C/c3ccc(OC)c(OC)c3)SC2=S)s1 | 0% | · | -2% | · | 3% | ·
O=C(COC(=O)c1c(F)cccc1F)Nc1ccc(N2CCCCC2)cc1 | ? | -3% | · | 5 | · | -2%
NNc1nc2c(F)cc(F)cc2s1 | ? | ? | ? | 17 | 18µM* | 0%
FC(F)(F)c1ccccc1-n1c(-c2cnccn2)n[nH]c1=S | ? | 3% | 11µM* | 6 | -1% | -8%
Cc1cccc(C)c1NC(=O)CSc1nc2ccccc2c2nc(CCc3c(C)n[nH]c3C)nn12 | -16% | · | · | · | · | ·
Cc1ccccc1NC(=O)c1ccc(F)c(S(=O)(=O)NC2CCCC2)c1 | 1% | · | · | · | · | ·
COc1cc(CN2CCN(S(=O)(=O)c3ccccc3)CC2)cc(OC)c1OC | -4% | 0% | 12% | 24 | 14% | 1%
O=C(NC1=NCCS1)c1ccc(OCC2CCCO2)cc1 (configuration not stated) | 3% | 12% | ? | -5 | ? | -1%
CCOC(=O)C1CCCN(S(=O)(=O)c2c(C)noc2C)C1 (configuration not stated) | 4% | -1% | -10% | 6 | 1% | -4%
CCCOc1ccc(Cc2c(Cl)nc(SC)nc2OC)cc1 | ? | 21% | 41% | -13 | -14% | 3%
COc1cc([N+](=O)[O-])cc(/C=N/NC(=O)c2cc(C)nc3ccccc23)c1O | 5% | ? | 5.6µM* | -6 | 13µM* | ?
CCOc1ccccc1-c1c2cc(O)c(=O)cc-2oc2cc(O)c(O)cc12 | ? | 11% | ? | -10 | 18µM* | ?
CCCCCCOC(=O)c1ccc(N)cc1 | ? | 23µM* | 3% | 33 | -16% | 0%
COc1ccc(/C=N/NC(=O)c2nc(Cl)c(Cl)c(N)c2Cl)cc1COc1ccccc1F | ? | 5% | 9% | 16 | -15% | 0%
Cc1ccccc1N=Nc1ccc(O)c2ncccc12 | ? | ? | 0.63µM* | -23 | 0.89µM* | ?
Cc1cc2oc3cc(NCCC4CCCN4C)ccc3c(=O)c2cc1C (configuration not stated) | · | 16µM* | · | -28 | · | ?
